High-throughput results: PubChem BioAssay, National Center for Advancing Translational Sciences (NCATS)
Rows were chosen to be rich in hits. Some 19% of all compounds tested hit in one or more screens of this group.
DT40 TDP1 CPT = qHTS for Inhibitors of human tyrosyl-DNA phosphodiesterase 1 (TDP1): qHTS in cells in presence of CPT; 420,000 tested, 12% active; chicken DT40 Tdp1-/-;hTDP1 cells + 20 nM CPT, ATP luminescence, 48 h; AID 686979, 2013; Potency, µM (titrated, usually from 46.2 µM), for inactives: at the highest dose activity change, negative = growth inhibition, usual class: inhibitors; also: potency is read from the fitted curve at half-maximal effect; nearly all actives have a fitted effect of over 55% in size
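Chicken DT40 Tdp1-/- cells stably complemented with human TDP1 were seeded at 400 cells/well in medium containing 20 nM camptothecin, exposed to pin-transferred compounds, and grown at 37 °C for at least 48 hr. Viability was read as ATP luminescence.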
TDP1 cell noCPT = qHTS for Inhibitors of human tyrosyl-DNA phosphodiesterase 1 (TDP1): qHTS in cells in absence of CPT. DT40 Tdp1-/- hTDP1 cells, no CPT, ATP luminescence, 48 h. 420,000 tested, 15% active. Potency, µM (top dose mostly 46.2 µM), for the others: at the top dose activity change, negative = growth inhibition, usual class: inhibitors. AID 686978, 2013; also: potency is read from the fitted curve at half-maximal effect; nearly all actives have a fitted effect of over 55% in size
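Growth kinetics read by CellTiter-Glo luminescence after ≥48 hr at 37 °C. Cells: DT40 Tdp1-/- stably carrying human TDP1, 400 per well, compound exposure in the absence of CPT (DMSO vehicle).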
uPA surface inh = qHTS for Inhibitors of Cell Surface uPA Generation | cell surface uPA generation assay, qHTS | Potency, µM (titrated, usually from 38.3 µM), inactives show at the top dose activity change, negative = inhibition, hits mostly inhibitors | 330,000 tested, 0.31% active | AID 540303, 2011; active = well fitted inhibition curve with a large enough effect; inconclusive = small, poorly fitted or top-dose-only effect; inactive = no such curve, though single readings can be large or run the other way; tested in mouse RAW 264.7 cells; also: potency is read from the fitted curve at half-maximal effect; nearly all actives have a fitted effect of over 55% in size
HT1080NT lethal = qHTS for induction of synthetic lethality in tumor cells producing 2HG: qHTS for the HT-1080-NT fibrosarcoma cell line; HT-1080-NT fibrosarcoma viability, CellTiter-Glo ATP luminescence, 48 h; AID 686970, 2013; 360,000 tested, 1.6% active; Potency, µM (doses to about 46.1 µM), for the others: at the highest dose activity, negative = less viability, actives largely listed as cytotoxic;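 also: NT is the 2HG producing partner of a matched IDH1 knockdown line; potency is read from the fitted curve at half-maximal effect; 0% = DMSO-treated cells and -100% = media-only wells without cells; nearly all actives have a fitted effect of over 55% in size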
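Read-out is CellTiter-Glo luminescence after 10 minutes at room temperature, following 48 hours' compound treatment of HT-1080-NT cells (750 cells/well, RPMI, 5% FBS, 37 degrees C).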
IL-1B inflam inh = qHTS for Inhibitors of Inflammasome Signaling: IL-1-beta AlphaLISA Primary Screen. THP-1 LPS/ATP IL-1B secretion, AlphaLISA, 16 h; stronger effect = lower value. activity change, % at 57.5 µM. 360,000 tested, 4.7% active. AID 743279, 2014; in the data active = activity change below about -50%; inconclusive = mostly about -30% to -49%
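Secreted IL-1B measured by AlphaLISA bead assay after 16 h compound exposure of THP-1 cells; compounds (final up to 57.5 uM) added 1 h before LPS (250 ng/mL) and ATP (1.25 mM) stimulation; lower signal means less secretion.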
HT1080 IDH1KD tx = qHTS for induction of synthetic lethality in tumor cells producing 2HG: qHTS for the HT-1080-IDH1KD cell line; HT-1080 IDH1 knockdown viability, ATP luminescence, 48 h; Potency, µM (doses to about 46.1 µM), without a hit: top-dose activity, negative = toxicity, hits mostly cytotoxic; AID 686971, 2013; 360,000 tested, 2% active;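 also: potency is read from the fitted curve at half-maximal effect; 0% = DMSO wells and -100% = cell-free medium wells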
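IDH1KD HT-1080 cells, 750/well, RPMI + 5% FBS; compound pinned after 2 h settling; 48 h, 37 °C; CellTiter-Glo luminescence; % activity normalised to DMSO and no-cell wells; curves fitted, classed by r2 and efficacy.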
* marks the source's active call; other numbers are inactive results; ? = inconclusive; · = no result given; ! = repeats disagree. Unless noted, calls follow the shape of the dose curve; as a rule, active = well fitted curve in the direction sought with a large enough effect; inconclusive = small, poorly fitted or top-dose-only effect, or another doubt; inactive = no such curve, though single readings can be large; an effect the other way counts as inactive or inconclusive. Unless noted, % is scaled to controls: 0 for no effect and ±100 for the full control effect.

SMILES	DT40 TDP1 CPT	TDP1 cell noCPT	uPA surface inh	HT1080NT lethal	IL-1B inflam inh	HT1080 IDH1KD tx
Cn1nccc1/C=C(/C#N)S(=O)(=O)c1ccccc1	23.1µM*	?	2.2%	3.0%	4.3	9.2%
COc1ccccc1NS(=O)(=O)c1cc(-c2cc(C)no2)ccc1OC	-13.2%	-14.3%	-14.3%	-14.8%	31.0	-27.7%
O=S1(=O)[C@H]2C[C@@H]3C=C[C@]2(CN1Cc1ccc(C(F)(F)F)cc1)O3	-22.5%	-1.1%	-13.7%	11.0%	-2.1	7.6%
COc1ccc([C@H]2N[C@]3(CCCN(Cc4ccccc4)C3=O)[C@H]3C(=O)N(Cc4ccccc4)C(=O)[C@@H]23)cc1	-6.5%	?	·	0.0%	-10.2	-4.0%
O=C1N/C(=N/N=C/c2ccco2)SC1Cc1ccccc1 (configuration not stated)	-18.5%	?	22.7%	-0.1%	31.1	-1.9%
CCCCCn1nnnc1C1(C)CCC(=O)N1Cc1ccco1 (configuration not stated)	?	-21.2%	·	23.7%	15.1	13.5%
O=C(Nc1ccc(S(=O)(=O)Nc2ncccn2)cc1)c1ccc2ncsc2c1	?	?	2.4%	11.5%	-13.1	-4.3%
COC(=O)c1c(NC2=NS(=O)(=O)c3ccccc32)sc2c1CCC(C(C)(C)C)C2 (configuration not stated)	18.4µM*	14.6µM*	-0.5%	5.1%	20.4	16.4%
COc1ccc(NC(=O)CSC2=Nc3ccccc3C3=NC(Cc4ccccc4)C(=O)N23)cc1Cl (configuration not stated)	20.6µM*	?	·	·	·	·
CCN(C(=O)COC(=O)CCC1CCCC1)c1c(N)n(Cc2ccccc2)c(=O)[nH]c1=O	-23.4%	-7.0%	3.3%	2.6%	8.3	5.3%
C[C@H](CO)N1C[C@H](C)[C@@H](CN(C)S(=O)(=O)c2ccc(F)cc2)OCc2cn(nn2)CCCC1=O	-10.7%	1.5%	·	4.2%	19.5	12.3%
Cc1cc(C)cc(C(=O)OCC(=O)NCc2cccs2)c1	?	?	1.0%	-12.7%	0.0	-10.3%
CCc1ccc(CNC(=O)Cc2ccc(NC(=O)C3=C(C)OCCS3)cc2)cc1	1.16µM*	1.3µM*	-3.5%	0.82µM*	44.4	1.3µM*
O=C(CCC1CCCN(C(=O)c2ccc3[nH]ccc3c2)C1)N1CCN(c2ccccn2)CC1 (configuration not stated)	23.1µM*	20.6µM*	5.1%	-17.6%	?	-14.2%
CCN(CC)C(=O)c1sc2c(c1C)c(=O)n(CCc1ccccc1)c(=O)n2Cc1cccc(Cl)c1	23.1µM*	14.6µM*	·	·	·	·
COc1cccc(OCCn2cc(C(C)=O)c3ccccc32)c1	11.6µM*	18.4µM*	-1.9%	?	8.6	?
COC(=O)C1CCN(C(=O)COC(=O)c2ccc3[nH]c4c(c3c2)CCCC4)CC1	13µM*	10.3µM*	-3.3%	9.8%	11.5	7.4%
COc1ccc(-n2ncc3c(NCCC4=CCCCC4)ncnc32)cc1	16.4µM*	?	·	·	·	·
CC(C)CNC(=O)c1ccccc1NC(=O)CN(c1ccccc1)S(=O)(=O)N(C)C	3.4%	-8.6%	3.4%	5.1%	-12.5	-9.8%
CC(C)S(=O)(=O)N1CCCC(C(=O)c2cccc(Cl)c2)C1 (configuration not stated)	6.3%	?	·	2.4%	21.2	0.5%
COc1ccc(NC(=O)COc2ccc(/C=N/NC(=O)c3cccnc3)cc2OC)cc1	18.4µM*	23.1µM*	-8.9%	2.9%	-7.1	0.2%
Cc1ccc(C23CC4CC(CC(NC(=O)NCCN(C)C)(C4)C2)C3)cc1	?	23.1µM*	-0.2%	20.6µM*	-6.8	?
Cc1csc(NC(=O)CSc2nc3[nH]ncc3c(=O)[nH]2)n1	?	29.1µM*	10.0%	-2.0%	3.7	10.1%
CN(C)c1cc[n+](CC(=O)Nc2cc(C(F)(F)F)ccc2Cl)cc1	16.4µM*	8.2µM*	1.4%	?	?	?
O=C(COC(=O)Cn1[nH]c(=O)c2ccccc2c1=O)NNC(=O)c1ccccc1	-9.7%	16.9%	8.5%	-1.1%	0.8	1.5%
SMILES	DT40 TDP1 CPT	TDP1 cell noCPT	uPA surface inh	HT1080NT lethal	IL-1B inflam inh	HT1080 IDH1KD tx
O=C(Cn1sc2ccccc2c1=O)NC12CC3CC(CC(C3)C1)C2	1.46µM*	1.84µM*	-11.4%	-9.3%	-99.2*	?
C/C(=N\NC(=O)c1cccc2ccccc12)c1ccccn1	1.16µM*	1.46µM*	-1.9%	?	-106.6*	?
CCc1ccc(N2CC(c3nnc(NC(=O)c4ccco4)s3)CC2=O)cc1 (configuration not stated)	-10.4%	-10.1%	·	·	·	·
CSCC[C@H](NC(=O)[C@@H]1Cc2ccccc2CN1)C(=O)Nc1ccc2c(c1)OCCO2	11.5%	3.9%	-7.3%	-0.1%	1.9	5.3%
Cc1cccc(C)c1NC1=NC2(CCCCC2)N=C(N)N1	-14.8%	9.4%	5.4%	15.5%	?	6.3%
Cn1nc(C(C)(C)C)cc1N1C(=O)CCC1(C)C(=O)Nc1ccc2c(c1)OCCO2 (configuration not stated)	11.4%	1.2%	·	21.2%	2.8	10.1%
COc1ccc(-c2nc(CS(=O)(=O)CC(=O)NCCc3cc(OC)ccc3OC)c(C)o2)cc1	?	23.1µM*	·	1.1%	6.6	-14.4%
COc1ccc(C)cc1Nc1n[n+](C)c(-c2ccc(O)cc2O)s1	-13.4%	-23.4%	1.0%	13.0%	17.7	12.5%
COc1cc(OC)cc(-c2nc3nc(C)c(CCC(=O)Nc4ccc(F)cc4F)c(C)n3n2)c1	?	13µM*	·	·	·	·
Cc1cc(C(=O)Cn2c(CO)nc3ccccc32)c(C)n1C	?	16.4µM*	-0.8%	0.0%	10.6	-8.7%
